From PubChem BioAssay (Tox21)
Records with an inconclusive call do not appear. Calls of active or inactive are those of the source. Calls come from the whole dose curve; as a rule, active = well fitted curve in the direction sought with a large enough effect in the repeat runs; inconclusive = weak or mixed curves; inactive = no such curve, though single readings can be large; an effect the other way counts as inactive or inconclusive.

Key:
[1] = qHTS RealTime-Glo MT Cell Viability Assay in HEK293 cells - 16 hour (AID 1224872); note: nearly all actives have a fitted effect of over 50% in size; note: potency is the fitted concentration of half-maximal effect
In short: (§1)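 Homogeneous bioluminescent viability format in HEK293 cells (600 cells/well). Following 5 h at 37 C/5% CO2, 23 nL compound was pintooled; the signal was measured repeatedly during 40 h incubation.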

[2] = qHTS RealTime-Glo MT Cell Viability Assay in HepG2 cells - 8 hour (AID 1224873); note: nearly all actives have a fitted effect of over 55% in size; note: potency is the fitted concentration of half-maximal effect
In short: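 HepG2 cells mixed with RealTime-Glo MT reagents (NanoLuc plus cell-permeant prosubstrate) were seeded at 600 cells/well, incubated 5 h at 37 C/5% CO2, then pinned with compounds in DMSO; nonlytic luminescence tracked viability during 40 h treatment.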

[3] = qHTS RealTime-Glo MT Cell Viability Assay in HEK293 cells - 40 hour (AID 1224874); conditions: RealTime-Glo luminescence; max response: active compounds read low; note: nearly all actives have a fitted effect of over 50% in size; note: potency is the fitted concentration of half-maximal effect
In short: (§2)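 600 HEK293 cells per well, dispensed already mixed with RealTime-Glo MT reagents. Compound dosing came 5 h later. The same wells were read for luminescence at 0, 8, 16, 24, 32 and 40 h of exposure at 37 C.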

[4] = A CellTox Green Cytotoxicity Assay to monitor cytotoxicity in HEK293 cells - 24 hour (AID 1224875); note: nearly all actives have a fitted effect of over 45% in size; note: potency is the fitted concentration of half-maximal effect
In short: (§3)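 Dead-cell fluorescence measured kinetically: asymmetric cyanine dye, HEK293, 600 cells/well, 5 h settle, 23 nL cpd/DMSO, 37 C, reads 0–40 h every 8 h.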

[5] = A CellTox Green Cytotoxicity Assay to monitor cytotoxicity in HepG2 cells - 16 hour (AID 1224876); note: nearly all actives have a fitted effect of over 45% in size; note: potency is the fitted concentration of half-maximal effect
In short: (§4)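 First, HepG2 cells (600/well) mixed with reagent were plated; second, after 5 h at 37 C they received compounds via pintool; third, fluorescence was measured at 0 h through 40 h at 8 h intervals.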

[6] = qHTS RealTime-Glo MT Cell Viability Assay in HepG2 cells - 32 hour (AID 1224877); note: nearly all actives have a fitted effect of over 55% in size; note: potency is the fitted concentration of half-maximal effect
In short: (§5)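 Cell number in HepG2 cultures estimated from NanoLuc luminescence generated by metabolic reduction of a prosubstrate by living cells. The homogeneous, nonlytic format allowed repeated reads at 0, 8, 16, 24, 32 and 40 h of compound exposure.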

[7] = A CellTox Green Cytotoxicity Assay to monitor cytotoxicity in HepG2 cells - 24 hour (AID 1224878); note: nearly all actives have a fitted effect of over 45% in size; note: potency is the fitted concentration of half-maximal effect
In short: as §4

[8] = qHTS RealTime-Glo MT Cell Viability Assay in HEK293 cells - 0 hour (AID 1224880); note: nearly all actives have a fitted effect of over 45% in size; note: potency is the fitted concentration of half-maximal effect
In short: as §2

[9] = A CellTox Green Cytotoxicity Assay to monitor cytotoxicity in HepG2 cells - 0 hour (AID 1224882); note: nearly all actives have a fitted effect of over 35% in size; note: potency is the fitted concentration of half-maximal effect
In short: as §4

[10] = A CellTox Green Cytotoxicity Assay to monitor cytotoxicity in HepG2 cells - 32 hour (AID 1224883); note: nearly all actives have a fitted effect of over 50% in size; note: potency is the fitted concentration of half-maximal effect
In short: as §4

[11] = A CellTox Green Cytotoxicity Assay to monitor cytotoxicity in HEK293 cells - 8 hour (AID 1224884); note: nearly all actives have a fitted effect of over 35% in size; note: potency is the fitted concentration of half-maximal effect
In short: as §3

[12] = qHTS RealTime-Glo MT Cell Viability Assay in HepG2 cells - 16 hour (AID 1224885); note: nearly all actives have a fitted effect of over 50% in size; note: potency is the fitted concentration of half-maximal effect
In short: as §5

[13] = qHTS RealTime-Glo MT Cell Viability Assay in HEK293 cells - 8 hour (AID 1224887); note: nearly all actives have a fitted effect of over 50% in size; note: potency is the fitted concentration of half-maximal effect
In short: as §2

[14] = A CellTox Green Cytotoxicity Assay to monitor cytotoxicity in HEK293 cells - 16 hour (AID 1224888); note: nearly all actives have a fitted effect of over 35% in size; note: potency is the fitted concentration of half-maximal effect
In short: as §3

[15] = qHTS RealTime-Glo MT Cell Viability Assay in HepG2 cells - 0 hour (AID 1224889); note: nearly all actives have a fitted effect of over 50% in size
In short: as §5

[16] = A CellTox Green Cytotoxicity Assay to monitor cytotoxicity in HepG2 cells - 8 hour (AID 1224890); note: nearly all actives have a fitted effect of over 45% in size; note: potency is the fitted concentration of half-maximal effect
In short: as §4

[17] = qHTS assay to identify small molecule antagonists of the estrogen receptor alpha (ER-alpha) signaling pathway using the BG1 cell line in the presence of 0.1 nM 17-beta-estradiol - cell viability counter screen (AID 1259241); note: nearly all actives have a fitted effect of over 40% in size; note: potency is the fitted concentration of half-maximal effect
In short: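 Live-cell protease activity (CellTiter-Fluor fluorescence, 30 min) was read in the same wells after VM7Luc4E2 cells had been exposed to compounds with 0.1 nM 17beta-estradiol for 22 hr at 37C.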

[18] = A CellTox Green Cytotoxicity Assay to monitor cytotoxicity in HepG2 cells - 40 hour (AID 1224879); note: nearly all actives have a fitted effect of over 40% in size
In short: as §4

[19] = qHTS RealTime-Glo MT Cell Viability Assay in HEK293 cells - 24 hour (AID 1224886); note: nearly all actives have a fitted effect of over 50% in size; note: potency is the fitted concentration of half-maximal effect
In short: as §1

[20] = A CellTox Green Cytotoxicity Assay to monitor cytotoxicity in HEK293 cells - 32 hour (AID 1224881); note: nearly all actives have a fitted effect of over 40% in size; note: potency is the fitted concentration of half-maximal effect
In short: as §3
% is set by controls: 0 for no effect and ±100 for the full control effect.

CC(C)CCCCCCOC(=O)CCCCC(=O)OCCCCCCC(C)C
inactive: Potency [1] | Potency [2] | max response [3] 0.314% | Potency [4] | Potency [5] | Potency [6] | Potency [7] | Potency [8] | Potency [9] | Potency [10] | Potency [11] | Potency [12] | Potency [13] | Potency [14] | Potency [15] | Potency [16] | Potency [17]

CCC(=O)Oc1ccc(/C(CC)=C(\CC)c2ccc(OC(=O)CC)cc2)cc1
inactive: Potency [2] | Potency [4] | Potency [5] | Potency [6] | Potency [7] | Potency [18] | Potency [8] | Potency [9] | Potency [10] | Potency [11] | Potency [12] | Potency [14] | Potency [15] | Potency [16] | Potency [17]
active: Potency [1] 24.5 µM | Potency [3] 17.4 µM | Potency [19] 21.9 µM

CC1=CC(=O)CC(C)(C)C1(O)/C=C/C(C)=C\C(=O)O (stereo unspecified)
inactive: Potency [1] | Potency [2] | max response [3] 8.54% | Potency [4] | Potency [5] | Potency [6] | Potency [7] | Potency [8] | Potency [20] | Potency [9] | Potency [10] | Potency [11] | Potency [12] | Potency [19] | Potency [13] | Potency [14] | Potency [15] | Potency [16] | Potency [17]

CCCOCCOCCO
inactive: Potency [1] | Potency [2] | max response [3] 2.29% | Potency [4] | Potency [5] | Potency [6] | Potency [7] | Potency [18] | Potency [8] | Potency [9] | Potency [10] | Potency [11] | Potency [12] | Potency [19] | Potency [13] | Potency [14] | Potency [15] | Potency [16] | Potency [17]

COc1ccccc1N=Nc1c(S(=O)(=O)O)cc2cc(S(=O)(=O)O)cc(NC(C)=O)c2c1O
active: Potency [17] 22.9 µM
inactive: Potency [1] | Potency [2] | max response [3] 1.04% | Potency [4] | Potency [5] | Potency [6] | Potency [7] | Potency [18] | Potency [8] | Potency [9] | Potency [10] | Potency [12] | Potency [19] | Potency [13] | Potency [14] | Potency [15] | Potency [16]

CCCC1C(CC)=CC(CC)=CN1c1ccccc1 (stereo unspecified)
inactive: Potency [2] | Potency [4] | Potency [5] | Potency [6] | Potency [7] | Potency [18] | Potency [8] | Potency [20] | Potency [9] | Potency [10] | Potency [11] | Potency [12] | Potency [14] | Potency [15] | Potency [16] | Potency [17]
active: Potency [1] 15.5 µM | Potency [3] 13.8 µM

CC[C@H](NC(=O)c1cc(F)ccc1NS(=O)(=O)c1cccc2cccnc12)c1ccccc1
inactive: Potency [1] | max response [3] -13% | Potency [4] | Potency [5] | Potency [7] | Potency [20] | Potency [9] | Potency [10] | Potency [11] | Potency [19] | Potency [14] | Potency [16] | Potency [17]
active: Potency [2] 41.3 µM | Potency [6] 52 µM | Potency [8] 23.2 µM | Potency [12] 46.3 µM

CCCCCC=CCC=CCCCCCCCC(=O)OCC
inactive: Potency [1] | Potency [2] | max response [3] -1.44% | Potency [4] | Potency [5] | Potency [6] | Potency [7] | Potency [18] | Potency [20] | Potency [9] | Potency [10] | Potency [11] | Potency [12] | Potency [19] | Potency [13] | Potency [14] | Potency [15] | Potency [16] | Potency [17]

Cc1cc2nc3ccc(=[N+](C)C)cc-3sc2cc1N
inactive: Potency [4] | Potency [5] | Potency [7] | Potency [18] | Potency [20] | Potency [9] | Potency [10] | Potency [11] | Potency [14] | Potency [15] | Potency [16]
active: Potency [1] 2.13 µM | Potency [2] 9.52 µM | Potency [3] 2.13 µM | Potency [6] 19 µM | Potency [12] 9.52 µM | Potency [19] 2.68 µM | Potency [13] 1.9 µM

COCC(O)CO (stereo unspecified)
inactive: Potency [1] | Potency [2] | max response [3] -5.25% | Potency [4] | Potency [5] | Potency [6] | Potency [7] | Potency [8] | Potency [20] | Potency [9] | Potency [10] | Potency [11] | Potency [12] | Potency [19] | Potency [14] | Potency [15] | Potency [16] | Potency [17]

CC(C)(CCl)c1ccccc1
inactive: Potency [1] | Potency [2] | max response [3] 4.77% | Potency [4] | Potency [5] | Potency [6] | Potency [7] | Potency [8] | Potency [20] | Potency [9] | Potency [10] | Potency [11] | Potency [12] | Potency [19] | Potency [13] | Potency [14] | Potency [15] | Potency [16]

Cc1ccccc1N1C(=O)c2cc(S(N)(=O)=O)c(Cl)cc2NC1C (stereo unspecified)
inactive: Potency [1] | Potency [2] | max response [3] -9.78% | Potency [4] | Potency [5] | Potency [6] | Potency [7] | Potency [18] | Potency [8] | Potency [9] | Potency [10] | Potency [11] | Potency [12] | Potency [19] | Potency [13] | Potency [14] | Potency [15] | Potency [16] | Potency [17]

c1cnc2c(n1)CCCC2
active: Potency [4] 43.6 µM | Potency [5] 38.9 µM | Potency [7] 38.9 µM | Potency [20] 43.6 µM | Potency [9] 24.5 µM | Potency [10] 43.6 µM | Potency [11] 43.6 µM | Potency [14] 43.6 µM | Potency [16] 38.9 µM
inactive: Potency [1] | Potency [2] | max response [3] 1.7% | Potency [6] | Potency [8] | Potency [12] | Potency [19] | Potency [13] | Potency [15] | Potency [17]

Brc1cc(-c2ccc(Br)c(Br)c2Br)cc(Br)c1Br
inactive: Potency [1] | Potency [2] | max response [3] 4.87% | Potency [4] | Potency [5] | Potency [6] | Potency [7] | Potency [8] | Potency [20] | Potency [9] | Potency [10] | Potency [11] | Potency [12] | Potency [19] | Potency [13] | Potency [14] | Potency [15] | Potency [16] | Potency [17]
